Results on 21 compounds are retold here after paper PMC11062922 (Nature Chemical Biology, 2023).

Each structure is given as a SMILES string. Like-named read-outs stand apart in the source and are kept apart here.

Holding throughout (set-up): species or system human, MV4-11 + K-562 + COLO205 + SK-N-BE2 + OVCAR-8
In one assay the test system is PDGFRB. As to conditions: read-out: apparent Kd, n = 1.
In the next assay the test system is TGFBR2. The following applies: read-out: apparent Kd, n = 1.
In another assay the test system is CDK9. The following applies: read-out: apparent Kd, n = 1.
The next assay has as its system ICK. The following applies: read-out: apparent Kd, n = 1.
The test system of another assay is CDK2. The following applies: read-out: apparent Kd, compound concentrations: 100 nM and 1000 nM (sheet 'Samples'), n = 1.
The subject of a further assay is PIK3CG. The following applies: read-out: apparent Kd, n = 1.
Another assay concerns ROCK1. The following applies: read-out: apparent Kd, compound concentrations: 100 nM and 1000 nM (sheet 'Samples'), n = 1.
The subject of a further assay is ULK1. The following applies: read-out: apparent Kd, n = 1.
The subject of a further assay is IRAK3. As to conditions: read-out: apparent Kd, n = 1.
In the next assay the test system is CDC42BPG. The following applies: read-out: apparent Kd, n = 1.
The subject of another assay is CDC42BPA. As to conditions: read-out: apparent Kd, compound concentrations: 100 nM and 1000 nM (sheet 'Samples'), n = 1.
The next assay concerns CSK. The following applies: read-out: apparent Kd; compound concentrations:100 nM and 1000 nM (sheet 'Samples'); n = 1.
Another assay concerns EPHA1. The following applies: read-out: apparent Kd; compound concentrations:100 nM and 1000 nM (sheet 'Samples'); n = 1.
The subject of a further assay is EPHB3. As to conditions: read-out: apparent Kd; compound concentrations:100 nM and 1000 nM (sheet 'Samples'); n = 1.
Another assay has as its system PRKG1. As to conditions: read-out: apparent Kd, compound concentrations: 100 nM and 1000 nM (sheet 'Samples'), n = 1.
A further assay has as its system MTOR. As to conditions: read-out: apparent Kd, n = 1.
A further assay concerns FYN. The following applies: read-out: apparent Kd; compound concentrations: 100 nM and 1000 nM (sheet 'Samples'), CATDS: 1.7018948843541101E-2; n = 1.
The next assay has as its system LYN. The following applies: read-out: apparent Kd; compound concentrations: 100 nM and 1000 nM (sheet 'Samples'), CATDS: 1.4378257714361201E-2; n = 1.
The test system of a further assay is AXL. The following applies: read-out: apparent Kd; compound concentrations: 100 nM and 1000 nM (sheet 'Samples'), CATDS: 1.01827981772752E-2; n = 1.
The mark [1] stands for this setting: compound concentrations:100 nM and 1000 nM (sheet 'Samples').

Regarding `CN(C)CCNC(=O)Nc1ccc(N(C)c2ccnc(Nc3ccc(CS(C)(=O)=O)cc3)n2)cc1.Cl` [GW830900A], the results for the potency estimated from few doses with PDGFRB (setting [1]) and with TGFBR2 (setting [1]) were 1330 nM and 1550 nM, respectively.
As for `CCN(CC)Cc1ccc(Nc2nccc(-c3cnn4ncccc34)n2)cc1` [GW780056X], the potency estimated from few doses is 19.4 nM in the assay on CDK9 (compound concentrations: 100 nM and 1000 nM (sheet 'Samples'), CATDS: 0.168116243338059); 433 nM with ICK (compound concentrations: 100 nM and 1000 nM (sheet 'Samples'), CATDS: 2.9886591978346599E-2); 746 nM in the assay on PDGFRB (compound concentrations: 100 nM and 1000 nM (sheet 'Samples'), CATDS: 2.40786043408843E-2).
For `O=C(O)C(F)(F)F.O=c1[nH]ccc2nc(N[C@@H]3CCNC3)nc(Nc3ccc4c(c3)S(=O)(=O)CC4)c12` [GSK2181306A], the potency estimated from few doses in the assay on CDK2 (CATDS: 1.3422730745161799E-2) was 398 nM; in the assay with PDGFRB (compound concentrations: 100 nM and 1000 nM (sheet 'Samples'), CATDS: 8.63750114385467E-3), 1400 nM; with PIK3CG (compound concentrations: 100 nM and 1000 nM (sheet 'Samples'), CATDS: 1.1005849922452E-2), 648 nM; with ROCK1 (CATDS: 8.6334191105918393E-3), 1410 nM; in the assay on ULK1 (compound concentrations: 100 nM and 1000 nM (sheet 'Samples'), CATDS: 1.11724420901094E-2), 623 nM.
In the case of `c1ccc(-c2n[nH]cc2Nc2ccnc3ccccc23)nc1` [GW694077X], the potency estimated from few doses is 57.6 nM in the assay with IRAK3 (compound concentrations: 100 nM and 1000 nM (sheet 'Samples'), CATDS: 9.0170551839232005E-2); 1650 nM in the assay with ROCK1 (CATDS: 2.4219369604879502E-2); 940 nM in the assay on TGFBR2 (compound concentrations: 100 nM and 1000 nM (sheet 'Samples'), CATDS: 2.8342721884761699E-2).
Turning to `O=C(O)C(F)(F)F.O=c1[nH]ccc2nc(N[C@@H]3CCNC3)nc(Nc3cc(Cl)cc(Cl)c3)c12` [GSK2188764A], in the assay with CDC42BPG (setting [1]), the potency estimated from few doses is 556 nM.
In the case of `COc1cc(Nc2nccc(-c3cnn4ncccc34)n2)cc(OC)c1` [GW801372X], the potency estimated from few doses in the assay with CDC42BPA (CATDS: 2.2465917361224799E-2) is 786 nM; in the assay with CDK9 (compound concentrations: 100 nM and 1000 nM (sheet 'Samples'), CATDS: 4.3233319898636102E-2), 142 nM; with ICK (compound concentrations: 100 nM and 1000 nM (sheet 'Samples'), CATDS: 7.2296176142385704E-2) it was 49.6 nM; with IRAK3 (compound concentrations: 100 nM and 1000 nM (sheet 'Samples'), CATDS: 2.51875293793523E-2), 553 nM; with PDGFRB (compound concentrations: 100 nM and 1000 nM (sheet 'Samples'), CATDS: 1.5756503418678101E-2) it was 3520 nM.
In the case of `CS(=O)(=O)CCn1c(=O)c(Oc2ccc(F)cc2F)cc2cnc(NC3CCOCC3)nc21` [RO5027956-000], the results for the potency estimated from few doses in the assay with CSK, in the assay on EPHA1 and in the assay on EPHB3 were 1540 nM, 724 nM and 2330 nM, respectively.
Regarding `Cl.Cl.NC(CNC(=O)c1cc(Br)c(-c2ccnc3[nH]ccc23)s1)c1ccccc1.NC(CNC(=O)c1cc(Br)c(-c2ccnc3[nH]ccc23)s1)c1ccccc1` (stereo not shown) [GSK1322949A], the potency estimated from few doses in the assay on CDC42BPG (compound concentrations: 100 nM and 1000 nM (sheet 'Samples'), CATDS: 3.2590652290340097E-2) is 1010 nM; with ICK (compound concentrations: 100 nM and 1000 nM (sheet 'Samples'), CATDS: 2.9774635875568601E-2) it was 1230 nM; in the assay with PRKG1 (CATDS: 7.4482262143184694E-2), 247 nM; in the assay on ROCK1 (CATDS: 9.3197598269089799E-2) it was 181 nM.
Consider `CNCC#Cc1c(F)ccc2c1/C(=C/c1[nH]ccc1OC)C(=O)N2.Cl` [RO0281601-001], for which, in the assay on ICK (compound concentrations: 100 nM and 1000 nM (sheet 'Samples'), CATDS: 2.2639550880060699E-2), the potency estimated from few doses was 1700 nM.
As to `Cc1cccc(Nc2nc(N[C@H]3CCNC3)ncc2C(N)=O)c1.Cl` [GSK2197149A], the potency estimated from few doses in the assay with IRAK3 (setting [1]) is 1280 nM; with MTOR (setting [1]) it was 532 nM; with PIK3CG (setting [1]), 819 nM; in the assay with TGFBR2 (setting [1]), 1870 nM.
On to `CCn1c(-c2cccnc2O)nc2cnccc21` [SB-736715], for which the potency estimated from few doses in the assay with CDC42BPG (compound concentrations: 100 nM and 1000 nM (sheet 'Samples'), CATDS: 1.9794934428915799E-2) was 767 nM; with CDK9 (compound concentrations: 100 nM and 1000 nM (sheet 'Samples'), CATDS: 1.2439318728053501E-2), 1990 nM; with FYN, 1010 nM; with IRAK3 (compound concentrations: 100 nM and 1000 nM (sheet 'Samples'), CATDS: 1.50971530533868E-2) it was 1280 nM; with LYN, 1420 nM; with MTOR (compound concentrations: 100 nM and 1000 nM (sheet 'Samples'), CATDS: 2.4342706030032701E-2), 547 nM. Besides, in the assay on PIK3CG (compound concentrations: 100 nM and 1000 nM (sheet 'Samples'), CATDS: 9.1944344631326697E-2), the potency estimated from few doses was 91.6 nM.
Consider `NCC(NC(=O)c1cc(-c2cn[nH]c2)c(-c2ccnc3[nH]ccc23)s1)c1ccccc1.NCC(NC(=O)c1cc(-c2cn[nH]c2)c(-c2ccnc3[nH]ccc23)s1)c1ccccc1.O=C(O)C(F)(F)F.O=C(O)C(F)(F)F` (stereo not shown) [GSK1325775A], for which the potency estimated from few doses in the assay with CDC42BPA (CATDS: 0.12802177694120001) was 75.6 nM; in the assay on CDC42BPG (compound concentrations: 100 nM and 1000 nM (sheet 'Samples'), CATDS: 3.6567109546732701E-2), 1070 nM; with PRKG1 (CATDS: 5.9396104813121603E-2), 330 nM; in the assay with ROCK1 (CATDS: 0.15957099257621499), 52.4 nM.
Consider `CC(C)Oc1ccc2c(-c3ccnc(Nc4ccc(N5CCN(C)CC5)cc4)n3)cnn2n1` [GW696155X], for which the potency estimated from few doses was 464 nM in the assay on IRAK3 (setting [1]) and 2040 nM with PDGFRB (setting [1]).
`CNc1cc(-c2ccc3c(N)n[nH]c3c2)nc(N)n1` [GSK2224810A]: the potency estimated from few doses in the assay on MTOR (setting [1]) is 475 nM.
Turning to `c1cnn2ncc(-c3ccnc(Nc4ccc5c(c4)OCCO5)n3)c2c1` [GW806290X], the potency estimated from few doses was 99.5 nM with CDK9 (compound concentrations: 100 nM and 1000 nM (sheet 'Samples'), CATDS: 6.9114282023058901E-2); 50.6 nM with ICK (compound concentrations: 100 nM and 1000 nM (sheet 'Samples'), CATDS: 0.106713874587666); 123 nM in the assay with TGFBR2 (compound concentrations: 100 nM and 1000 nM (sheet 'Samples'), CATDS: 6.1295123324086299E-2).
For the compound `CN(c1ccc(NC(=O)NCCN2CCOCC2)cc1)c1ccnc(Nc2ccc(CS(C)(=O)=O)cc2)n1.Cl` [GW830365A], in the assay with TGFBR2 (compound concentrations: 100 nM and 1000 nM (sheet 'Samples'), CATDS: 5.51715170179801E-2), the potency estimated from few doses was 958 nM.
Turning to `CN(C)CC(O)COc1ccc(Nc2nccc(-c3cnn4nc(N5CCOCC5)ccc34)n2)cc1` (stereo not shown) [GW767488X], the potency estimated from few doses is 534 nM in the assay on CDK9 (setting [1]); 1720 nM with ICK (setting [1]); 64.8 nM in the assay on IRAK3 (setting [1]); 215 nM with TGFBR2 (setting [1]); 793 nM with ULK1 (setting [1]).
Consider `COc1cc(Nc2nccc(N3CCC(NC(=O)c4cccc(NC(C)=O)c4)C3)n2)cc(OC)c1OC` (stereo not shown) [GSK1379754A], for which the potency estimated from few doses in the assay on IRAK3 (compound concentrations: 100 nM and 1000 nM (sheet 'Samples'), CATDS: 0.18683076270721999) was 372 nM.
In the case of `NC(=O)c1cc(-c2ccccc2)cc2c(C3CCNCC3)c[nH]c12` [GSK301362A], the potency estimated from few doses with PDGFRB (setting [1]) was 1630 nM.
For `COc1cc[nH]c1/C=C1\C(=O)Nc2ccc(F)c(C#CC3(O)CCNCC3)c21.Cl` [RO0282986-001], the potency estimated from few doses with AXL is 1230 nM; with CDK2 (CATDS: 1.26412371427807E-2), 615 nM; with CDK9 (compound concentrations: 100 nM and 1000 nM (sheet 'Samples'), CATDS: 1.1942255869273499E-2), 724 nM; in the assay with ICK (compound concentrations: 100 nM and 1000 nM (sheet 'Samples'), CATDS: 1.28060195349982E-2) it was 593 nM; in the assay with PDGFRB (compound concentrations: 100 nM and 1000 nM (sheet 'Samples'), CATDS: 1.1337273569473399E-2) it was 850 nM.
For the compound `CC(=O)N[C@@H](Cc1ccc(OP(=O)(O)O)cc1)C(=O)N[C@H]1CCC(=O)N2CCC[C@@H](C(=O)NCc3ccc(Cl)cc3)N2C1=O` [RO0325308-000], the results for the potency estimated from few doses in the assay with CSK, in the assay on IRAK3 (setting [1]) and in the assay on ULK1 (setting [1]) were 1550 nM, 1530 nM and 1610 nM, respectively.
